# Measurements taken from PubChem BioAssay (NCATS).
# Results filed as inconclusive are left out. Entries that show only a call come without a potency. The source made the active and inactive calls. The call rests on the fitted dose curve; in most records, active means well fitted inhibition curve with a large enough effect; inconclusive means small, poorly fitted or top-dose-only effect; inactive means flat fitted curve, though single readings scatter.
# Biological target: Phospholipid hydroperoxide glutathione peroxidase GPX4 (Homo sapiens) (UniProt P36969)
# Assay: Primary qHTS Assay for Inhibitors of Recombinant Selenoprotein Glutathione Peroxidase 4 (GPX4) (AID 1845192); further: nearly all actives have a fitted effect of over 65% in size
# Details: recombinant GPX4, GR-coupled NADPH fluorescence, 15 min; series mostly up to 50 µM
# How it was run: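 Steps: GPX4 plus compound, 30 min RT; add GR/GSH/NADPH master mix; start with cumene hydroperoxide; read 340/450 nm fluorescence at 0 and 15 min. Finals were 200 nM GPX4, 1 mM GSH, 0.5 mM CHP, 0.5 mM NADPH, 100 nM GR.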
# Chain of Phospholipid hydroperoxide glutathione peroxidase GPX4 (Homo sapiens) (P36969 whole entry, looked up): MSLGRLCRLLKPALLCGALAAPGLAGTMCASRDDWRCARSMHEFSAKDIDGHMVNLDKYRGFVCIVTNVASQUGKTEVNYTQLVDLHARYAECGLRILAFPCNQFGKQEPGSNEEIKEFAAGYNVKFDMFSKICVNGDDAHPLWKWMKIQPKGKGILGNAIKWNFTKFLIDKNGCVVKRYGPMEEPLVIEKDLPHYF
row,SMILES,Potency
1,C[C@H](N)[C@H](O)c1ccc(O)c(O)c1,inactive
2,NC(=O)CN1CCCC1=O,inactive
3,COC(=O)C1=CCCN(C)C1,inactive
4,C[C@@H]1CC[C@H]2[C@@H](C)C(=O)O[C@@H]3O[C@@]4(C)CC[C@@H]1[C@]32OO4,inactive
5,O=C(O)c1nn(Cc2ccc(Cl)cc2Cl)c2ccccc12,inactive
6,C=CCN1CC[C@]23CCCC[C@H]2[C@H]1Cc1ccc(O)cc13,inactive
